Reference: the supplement of paper PMC13380429

Assays:
[1] = tested on: Vero E6 infected with SARS-CoV-2; assay: morphology score (similarity to uninfected cells); higher = more like uninfected cells; conditions: 24 h
[2] = tested on: Vero E6 infected with SARS-CoV-2; assay: SARS-CoV-2 infection rate relative to infected DMSO; higher = more infection, active = 60 or less; conditions: 24 h

| Compound | morphology score [1] | SARS-CoV-2 infection rate [2] |
| --- | --- | --- |
| CCCc1nc2c(C)cc(-c3nc4ccccc4n3C)cc2n1Cc1ccc(-c2ccccc2C(=O)O)cc1 [telmisartan] (10 µM) | 0.215 | 100% (inactive) |
| Nc1ccc(C(=O)O)c(O)c1 [aminosalicylate] (10 µM) | -0.137 | 106% (inactive) |
| CC(O)c1cc(C(=O)N[C@@H](C)Cn2ccc(-c3ccc(C#N)c(Cl)c3)n2)n[nH]1 (stereo partly drawn) (10 µM) | 0.201 | 106% (inactive) |
| NC(=O)c1cccnc1 [nicotinamide] (10 µM) | 0.026 | 108% (inactive) |
| O=C(NNc1ccccc1)c1ccncc1 [plurisin-1] (10 µM) | -0.14 | 108% (inactive) |
| CCOC(=O)c1ccc(OCCC2CCN(c3ccc(C)nn3)CC2)cc1 [pirodavir] (10 µM) | 0.0282 | 104% (inactive) |
| CCCC(=O)O[C@]1(C(=O)CCl)[C@@H](C)C[C@H]2[C@@H]3CCC4=CC(=O)C=C[C@]4(C)[C@@]3(F)C(=O)C[C@@]21C [clobetasone-butyrate] (10 µM) | 0.344 | 96% (inactive) |
| O=C(O)c1ccccc1S [o-mercapto-benzoic-acid] (10 µM) | 0.201 | 101% (inactive) |
| C[N+](C)(C)CC#CCN1CCCC1=O [oxotremorine-M] (10 µM) | 0.0604 | 89.5% (inactive) |
| CCN1CCC[C@H]1CNC(=O)c1c(O)c(Cl)cc(Cl)c1OC [raclopride] (10 µM) | 0.124 | 104% (inactive) |
| O=C(N[C@H]1CN2CCC1CC2)c1ccc(Cl)cc1 (10 µM) | -0.0585 | 99.5% (inactive) |
| O=S(=O)(O)NC1CCCCC1 [cyclamic-acid] (10 µM) | 0.146 | 87.5% (inactive) |
| CCCCCCOC(=O)NC(=N)c1ccc(NCc2nc3cc(C(=O)N(CCC(=O)OCC)c4ccccn4)ccc3n2C)cc1 [dabigatran-etexilate] (10 µM) | 0.027 | 98.5% (inactive) |
| O=C(CCCN1CCC2(CC1)C(=O)NCN2c1ccccc1)c1ccc(F)cc1 [spiperone] (10 µM) | 0.763 | 22% (active) |
| O=c1[nH]c(=O)n([C@H]2C[C@H](O)[C@@H](CO)O2)cc1/C=C/Br [brivudine] (10 µM) | 0.0102 | 108% (inactive) |
| N[C@@H](C[C@@H](F)C(=O)O)C(=O)O (10 µM) | 0.0323 | 110% (inactive) |
| CCS(=O)(=O)N1CC(CC#N)(n2cc(-c3ncnc4[nH]ccc34)cn2)C1 [baricitinib] (10 µM) | 0.418 | 112% (inactive) |
| CC(C)(C)c1ccc(C(=O)CCCN2CCC(OC(c3ccccc3)c3ccccc3)CC2)cc1 [ebastine] (10 µM) | 0.606 | 50% (active) |
| CCOc1cc(C=O)ccc1O [ethyl-vanillin] (10 µM) | 0.19 | 100% (inactive) |
| Cc1ccccc1C(C(=O)NC1CCCCC1)N(C(=O)Cn1ccnc1C)c1cccc(F)c1 (stereo not drawn) (10 µM) | 0.177 | 108% (inactive) |
| CN1[C@@H]2CC[C@H]1C[C@@H](OC(=O)c1cc(Cl)cc(Cl)c1)C2 [bemesetron] (10 µM) | 0.216 | 89.5% (inactive) |
| CCOC(=O)c1c(/C(C#N)=C\N)c2ccc(Cl)c(Cl)c2n1C (10 µM) | -0.0335 | 105% (inactive) |
| CN1C(C(=O)Nc2ccccn2)=C(O)c2ccccc2S1(=O)=O [piroxicam] (10 µM) | 0.184 | 98.5% (inactive) |
| CC(C)N(CCC(=O)c1ccc2ccccc2c1)Cc1ccccc1 (10 µM) | 0.0866 | 104% (inactive) |
| CSc1nc2ccc3nc(NC(=O)C(c4ccccc4)c4ccccc4)sc3c2s1 (10 µM) | 0.0833 | 94.5% (inactive) |
| CC(=O)C1=C(O)[C@@H]2[C@H]3c4c[nH]c5cccc(c45)C[C@H]3C(C)(C)N2C1=O [cyclopiazonic-acid] (0.833333 µM) | 0.361 | 76.5% (inactive) |
| Cc1ccccc1NC(=N)Nc1ccccc1C [ditolylguanidine] (10 µM) | -0.286 | 117% (inactive) |
| COc1cc(C[C@H](C)[C@H](C)Cc2ccc3c(c2)OCO3)ccc1O [macelignan] (10 µM) | 0.185 | 102% (inactive) |
| CCOC(=O)N1c2ccc(C(F)(F)F)cc2[C@@H](N(Cc2cc(C(F)(F)F)cc(C(F)(F)F)c2)C(=O)OC)C[C@H]1CC (10 µM) | 0.259 | 93% (inactive) |
